gsp antag: gsp mutant antagonism; gsp-mutant cells, cAMP HTRF, 30 min; 0.4% of 340,000 active; Potency, µM (highest dose often 76.9 µM), for the others: at the top dose activity change, negative = inhibition, hits mostly inhibitors; calls by dose curve; cell line not stated here;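 note: intracellular cAMP measured with PDE inhibitor Ro 20-1724 present during compound exposure; % is set by controls: 0 for no effect and ±100 for the full control effect; nearly all actives have a fitted effect of over 65% in size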
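Measurement of cellular cAMP by homogeneous time-resolved fluorescence following a 30 min compound exposure at 37C. The PDE inhibitor […] was present throughout; the assay buffer was DPBS with 0.05% BSA and 0.005% Tween 20.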
FUS suppressor: suppressors of FUS proteinopathy in yeast. AID 1347120. Potency, µM (highest dose often 76.6 µM), usual class: activators. 0.24% of 390,000 active. S. cerevisiae FUS-expressing, growth rescue, OD600, 24 h;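 note: plate controls were DMSO vehicle for no effect and reference control for full effect; nearly all actives have a fitted effect of over 55% in size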
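FUS-expressing yeast, raffinose-pregrown, induced in 2% galactose minimal medium at OD 0.005; compounds in a dilution series, 24hr at 30C. Growth restoration read as absorbance at 600 nm. CP55940 positive control, DMSO negative.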
gsp agonist: activates gsp, the McCune-Albright syndrome mutation; gsp mutant cells, cAMP HTRF, 30 min; Potency, µM (top dose mostly 76.9 µM), for inactives: at the highest dose activation (cAMP increase), most hits filed as activators; 0.13% of 340,000 active; active = well fitted activation curve with a large enough effect; inconclusive = small, poorly fitted or top-dose-only effect, or another doubt; inactive = no such curve, though single readings can be large or run the other way; cell line not stated here;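 note: phosphodiesterase inhibitor Ro 20-1724 added with compounds to block cAMP breakdown; nearly all actives have a fitted effect of over 60% in size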
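Cells stably selected in G418 were plated at 2000/well, grown 16-24 hr, then given compounds in DMSO with the PDE inhibitor […] (300 uM solution added) for 30 min at 37C; cAMP was read by HTRF.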
12-LOX inh: blocks human arachidonate 12S-lipoxygenase; AID 1671190; P18054; purified 12hLO, xylenol orange hydroperoxide absorbance; Potency, µM (titrated, usually from 108 µM), for inactives: at the top dose activity change, negative = inhibition, actives largely listed as inhibitors; 1.1% of 580,000 active; note: % is set by controls: 0 for no effect and ±100 for the full control effect
Target sequence (P18054 whole entry, looked up): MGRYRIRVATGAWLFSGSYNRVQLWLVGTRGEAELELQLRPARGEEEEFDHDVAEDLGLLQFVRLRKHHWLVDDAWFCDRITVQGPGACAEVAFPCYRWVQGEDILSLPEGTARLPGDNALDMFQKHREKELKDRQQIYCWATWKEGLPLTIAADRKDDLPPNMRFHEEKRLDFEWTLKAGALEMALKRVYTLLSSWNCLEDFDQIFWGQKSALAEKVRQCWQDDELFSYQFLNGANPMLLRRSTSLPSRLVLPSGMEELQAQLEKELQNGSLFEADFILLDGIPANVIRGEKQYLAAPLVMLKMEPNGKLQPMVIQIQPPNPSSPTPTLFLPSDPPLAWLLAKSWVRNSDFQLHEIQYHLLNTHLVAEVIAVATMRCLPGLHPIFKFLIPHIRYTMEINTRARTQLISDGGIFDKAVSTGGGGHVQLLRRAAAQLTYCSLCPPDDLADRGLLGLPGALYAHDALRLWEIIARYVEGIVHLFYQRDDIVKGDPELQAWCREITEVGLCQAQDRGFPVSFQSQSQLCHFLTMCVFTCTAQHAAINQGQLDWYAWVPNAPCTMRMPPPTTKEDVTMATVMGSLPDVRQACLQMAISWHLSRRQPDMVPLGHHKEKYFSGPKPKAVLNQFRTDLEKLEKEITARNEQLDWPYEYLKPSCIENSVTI
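Purified human 12hLO at 150 nM in 25 mM Hepes, 0.01% Triton X-100, pH 7.0, preincubated 15 min at room temperature with compound. Reaction started with 40 uM arachidonic acid, 30 min at room temperature. Hydroperoxide measured by Fe-xylenol orange, 573/405 nm absorbance ratio.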
Mito fusion yeast: inhibitors of mitochondrial division or activators of mitochondrial fusion | Potency, µM (doses to about 46.1 µM), for inactives: at the top dose growth rescue (activation), actives largely listed as activators | S. cerevisiae fusion-defective mutant growth rescue, CellTiterGlo 48 h | 0.23% of 320,000 active; note: % of control where 0% means no effect; nearly all actives have a fitted effect of over 45% in size
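S. cerevisiae fusion-defective temperature-sensitive mutants (e.g. fzo1-1, mgm1-5) grown 48 h at 37C in YPEG (ethanol/glycerol non-fermentable) medium with 23 nl compound per well; growth rescue read as CellTiterGlo luminescence.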
Numbers without * were called inactive; i = inactive; ? = inconclusive; . = no result given; ! = a repeat was not active; [ ] = dose if it differs, or a comment. Most compounds without a hit are left out; they make up all but 1.6% or so of the library. Unless noted, calls come from the whole dose curve; as a rule, active = well fitted curve in the direction sought with a large enough effect; inconclusive = small, poorly fitted or top-dose-only effect, or another doubt; inactive = no such curve, though single readings can be large; an effect the other way counts as inactive or inconclusive. Potency is the fitted concentration of half-maximal effect.

SMILES | gsp antag | FUS suppressor | gsp agonist | 12-LOX inh | Mito fusion yeast
CC(C)(Cc1ccc(O)cc1)NC(=O)CC(=O)N/N=C/c1ccc([N+](=O)[O-])cc1 | 6% | i | -22% | 1% | -5%
Cc1ccc(OC(C)C(=O)Nc2cccc3cccnc23)cc1C (configuration not stated) | . | . | . | 2% | .
Cc1ccc(CN(C)C(=O)c2cc(COc3cccc(C(F)(F)F)c3)on2)o1 | -4% | i | ? | 40µM* | 2%
NCC1(Nc2ccccc2)CCCCC1 | . | . | . | 38% | .
COc1ccc(Cn2c(C(=O)O)c(CNCCc3ccccc3Cl)c3ccc(C)cc32)cc1 | . | 14µM* | . | -29% | .
COc1cc(C2C(C(=O)c3ccc(C)o3)=C(O)C(=O)N2c2cc(C)on2)ccc1OCc1ccccc1 (configuration not stated) | -1% | i | 11% | ? | -6%
CC(C(=O)NC(=O)NC1CC1)N(C)Cc1ccc(Br)cc1 (configuration not stated) | . | . | . | 9% | .
Cc1c(C(=O)N2CCCC2)sc(NC(=O)c2ccccc2)c1C#N | ? | i | -6% | 2% | 6%
CCNc1ncnc2sc3c(c12)CCN(Cc1ccc[nH]1)C3 | . | . | . | 356% | .
S=C1NC(c2ccccc2)=CC(c2ccccc2)N1 (configuration not stated) | 6% | ? | -8%[15.4 µM] | ? | -1%
COc1cccc(OC)c1C(=O)O | . | . | . | 2%[176 µM] | .
Cc1ccc(-c2csc3nc4cc(C(=O)NC5CCC(O)CC5)ccc4c(=O)n23)cc1 (configuration not stated) | -12% | i | 29% | 11µM* | 0%
CC(=O)c1cccc(NC(=S)NC(=O)c2cccc(Cl)c2)c1 | -14% | i | 1% | -20% | 6%
C/C(=N\NC(=O)c1ccc(Br)cc1)C1C(=O)c2ccccc2C1=O | ? | i | -2% | -10%[57.4 µM] | 16%
COc1cccc(-c2cc3c(=O)n(-c4ccccc4)c(=S)[nH]c3s2)c1 | 19% | i | 11µM* | ? | 2%
CC(=O)NC[C@@H]1C=C(C)[C@H](Cc2nc3ccc(C)cc3[nH]2)C[C@H]1C(C)C | . | . | . | 26%[176 µM] | .
Cc1nn(-c2ccc(F)cc2)c(C)c1[C@@H]1C=C[C@@H](NC(=O)CC(C)(C)CC(=O)O)C1 | . | . | . | 20µM* | .
O=C(Nc1nnc(S(=O)(=O)N2CCCC2)s1)c1cccc([N+](=O)[O-])c1 | 50µM* | i | ? | . | 1%
Cc1cc(C)c(C)c(SCC(=O)Nc2oc(C)c3c(C)n[nH]c(=O)c23)c1C | -7% | i | -46% | 25µM* | 4%
O=C1NC2(CCC3(CC2)OCCO3)NN1c1ccccc1 | 5% | i | -5% | ? | 2%
COc1ccc(C=CC(=O)c2ccc([N+](=O)[O-])cc2)cc1 | 3% | i | ? | -5% | .
COC1CCN(C(=O)c2ccnc(-c3nnc4ccc(N5CCOCC5)nn34)c2)CC1 | . | . | . | 100µM* | .
Cc1noc(C)c1-c1nccc(NCc2cccnc2)n1 | . | . | . | -19% | .
Cn1c(=O)c2c(ncn2CC(=O)NC2CCCCC2)n(C)c1=O | 14% | i | 13µM* | -1% | 0%
CCc1cccc(N2C(=O)CS(=O)(=O)C23C(=O)N(Cc2ccc(Cl)cc2)c2ccccc23)c1 (configuration not stated) | . | . | . | -9% | .
SMILES | gsp antag | FUS suppressor | gsp agonist | 12-LOX inh | Mito fusion yeast
O=C(NC1CCOC2(CCOCC2)C1)c1cn(CCN2CCNCC2)nn1 (configuration not stated) | . | . | . | 22µM* | .
O=C1C2CC=C(Cl)CC2C(=O)N1CCc1c[nH]c2ccccc12 (configuration not stated) | 5% | i | -8% | -16% | 3%
Cc1ccc(Cn2cc(-c3ccncc3)cc2C(=O)NC2CC2)cc1 | . | . | . | 28µM* | .
CCOC(=O)c1c(N2C(=O)CC(Sc3ccccc3C(=O)O)C2=O)sc2c1CCCC2 (configuration not stated) | -11% | i | 7% | 16µM* | -8%
CCOC(=O)N1CCN(CC(=O)c2ccc(O)c(C)c2O)CC1 | -2% | i | 15% | -23% | 3%
Cc1cc2oc(C(=O)N3CCOC34CCN(C)CC4)cc(=O)c2cc1C | . | . | . | -12% | .
COC(=O)c1cc(Br)c(O)c(Br)c1 | . | . | . | -20% | .
C[C@H]1COC2=C1C(=O)C(=O)c1c2ccc2c1CCCC2(C)C | -30% | i | . | ? | 7%
O=C1NC(=O)/C(=C\c2ccc(O)cc2O)S1 | -8% | i | 20% | 40µM* | -7%
O=S(=O)(Nc1c(S(=O)(=O)c2ccccc2)c2nc3ccccc3nc2n1C1CCCCC1)c1ccccc1 | -9% | . | -10% | 40µM* | -7%
O=C(c1ccc(Oc2ccccc2)cc1)C1CCCN(C(=O)c2cnccn2)C1 (configuration not stated) | -16% | i | 2%[15.4 µM] | -1% | 13%
O=C1Nc2ccccc2C12OCC(COc1ccc(Cl)cc1)O2 (configuration not stated) | -25% | i | 8% | -17% | ?
COc1ccc(NC(=O)N2CCc3c(C(=O)Nc4ccc5c(c4)OCO5)cccc32)cc1 | . | . | . | -12% | .
C#CCOCCOCCOCCNc1nc(N2CCN(C(=O)CCCCCCCCCCNC(=O)[C@H](CCCCN)n3cc(C)nn3)CC2)nc(N2CCN(C(=O)CCCCCCCCCCNC(=O)[C@@H]([C@H](C)CC)n3cc(CCCCCN)nn3)CC2)n1 | . | . | . | . | -4%
COC(=O)Cc1ccc(NC(=S)Nc2ccccn2)cc1 | -3% | i | -11% | 40µM* | 1%
O=[N+]([O-])c1c(Nc2ccccc2)cc(Cl)c2nonc12 | . | . | . | -96% | .
CN(C)c1cc(Cl)c2nonc2c1N | 4% | i | -5% | 40µM* | -2%
Cc1cc(C)c(OCC(=O)Nc2ccc3oc(=O)ccc3c2)c(C)c1 | . | . | . | -54% | .
O=C(NC1CC1)c1cccc(Nc2ccc(-c3ccc4c(c3)OCCO4)nn2)c1 | 32µM* | i | -18% | -24% | -2%
COc1ccc(C(=O)NC(=S)Nc2ccc(S(=O)(=O)Nc3cc(OC)nc(OC)n3)cc2)cc1 | -26% | i | -4% | 7.1µM* | 0%
COc1ccc(NC(=O)Nc2nnc(N3CCCC(C)C3)s2)cc1 (configuration not stated) | . | . | . | 11% | .
Cc1cc(=S)[nH]c2c(C)cccc12 | 17% | i | 17% | 1.1µM*! | 1%
COc1ccc(-c2cc(C(=O)N3CCCCCC3)c3ccccc3n2)cc1 | -33% | i | -5% | -3% | 30%
Cc1ccc(NC(=O)COc2ccc(N(C)C(=O)C(C)(C)C)cc2)cc1S(=O)(=O)N1CCCCC1 | 35µM* | ? | -9% | 187% | .

Source: PubChem (National Center for Advancing Translational Sciences (NCATS))
